The record followed here is ChEMBL document CHEMBL4513216, “Probing the Open Global Health Chemical Diversity Library for Multistage-Active Starting Points for Next-Generation Antimalarials” (ACS Infect Dis, 2020).

Out of some 69,000 compounds screened, about 8,600 (12%) showed an effect of 50% or more. The list comes from a sample in which strong results are over-represented; it also holds similar structures and randomly drawn compounds.

The test system of the test is Plasmodium berghei. Kind of test: Screen against P. berghei liver stage (PbLuc), transformed with Luciferase, at 10uM. Format: functional, HepG2. Particulars: tested at 10 uM.
Regarding `Cc1nc(CN2CCCn3c(nc(Cn4ccnc4)cc3=O)C2)cs1`, the INHIBITION worked out at -16.6%.
`CN(C)C(=O)COCC1CN(Cc2ccco2)Cc2ncn(C)c21` (stereo not drawn): the INHIBITION is on record as 39.5%.
`Brc1cnc(NCc2ccccc2N2CCOCC2)nc1`: the INHIBITION was -31.7%.
For `CCn1c(C)nnc1CN(C)C1CCN(CC2CCC2)C1` (stereo not drawn) the value was -4.16%; for `Cc1ccccc1CNC(C)c1ccc(OCC(=O)NC2CC2)cc1` (stereo not drawn), 7.08%; for `COc1ccc(CCC2CCCN(CC(=O)O)C2)cc1` (stereo not drawn), 23.9%.
Then `O=C(Cc1ccc2c(c1)CCC2)N1CCCC1Cn1cccn1` (stereo not drawn), with 2.79%; and `Cc1nc(C)n(CC(=O)N2CCCC(c3nc(C)n4c(C)csc34)C2)n1` (stereo not drawn), with 8.12%; and `CC(C)(C)c1nc(CNc2ccccc2SCCC(N)=O)cs1`, with 77.4%.
On to `COc1ccc(CN2C[C@H]3CC[C@@H](C2)N(S(C)(=O)=O)C3)cc1`, for which the INHIBITION is listed as 15.7%.
Consider `O=C(NC[C@]12COC[C@H]1CN(Cc1nccs1)C2)c1cscn1`, for which the INHIBITION was 47.9%.
In the case of `Cc1cnc(N2CCC(c3ccccc3)CC2)nc1-c1ccnn1C`, the INHIBITION came to 68%.
`COc1ccc(-c2cc(C3CCCCCN3S(C)(=O)=O)on2)cc1` (stereo not drawn): the INHIBITION is 12.725%.
Regarding `CN(C)Cc1nn(C)c2c1CCN(C(=O)c1cccnc1)C2`, the INHIBITION is 17.4%.
In the case of `O=C(Nc1nncs1)N1CCC(CCO)CC1`, the INHIBITION is recorded as 66.6%.
Consider `Cc1ccc(OCC(O)COC2CCOCC2)c(Cl)c1` (stereo not drawn), for which the INHIBITION was 71.3%.
As for `CC(=O)N1CCC(C(=O)NC(C)c2cccc(OC(F)F)c2)CC1` (stereo not drawn), the INHIBITION is recorded as 58.3%.
For `Cc1ccsc1C(O)CNC(=O)Cc1ccc(F)cc1` (stereo not drawn) the value was 56%.
Then `O=C(c1ccncc1F)N1C[C@@H]2CC[C@H]1CN(Cc1cccnc1)C2`, with 22.7%; and `CN(Cc1ccccc1)S(=O)(=O)N1C[C@H](C2CC2)[C@@H](N)C1`, with -43.1%.
Then `CCn1cc(-c2cc(C(=O)N3CCOCC3)c3cc(Cl)ccc3n2)cn1`, with 12.9%; and `COc1ccccc1CNC(=O)N1CCCC(CO)C1` (stereo not drawn), with -10.7%.
`Cc1cnc(CN(C)C2CCN(Cc3nccn3C)C2)o1` (stereo not drawn): the INHIBITION came out at 13.3%.
For `OCCN1CCN(Cc2cnc3c(-c4ccccc4)cnn3c2)CC1` the value was 44.8%; for `Cc1cc(C)c2c(c1)C1(CC(=O)Nc3c1cnn3C(C)C)C(=O)N2` (stereo not drawn), -20.5%; for `CCOc1ccnc(N2CCN(C(=O)c3ccc(OC)cc3)CC2)n1`, 31.9%.
As to `CNC(=O)CN([C@H]1C[C@H]2CCOC[C@H]2C1)S(=O)(=O)c1ccccc1`, the INHIBITION is 19.2%.
Consider `COc1ccc(CN(C(=O)C2CCOCC2)c2ccncc2)cc1`, for which the INHIBITION was 1.7%.
Turning to `CS(=O)(=O)N1CCCC1c1cccc(Nc2nccs2)n1` (stereo not drawn), the INHIBITION worked out at -17.7%.
In the case of `CC(Nc1ncnc2c1NC(=O)CN2)c1ccc2c(c1)OCO2` (stereo not drawn), the INHIBITION came to 48.2%.
Regarding `O=C(NCC1CCCOC1)c1ccc(-c2ccccc2)[nH]c1=O` (stereo not drawn), the INHIBITION amounted to -29.1%.
For the compound `O=C(c1ccco1)N1C2CCC(O)(CC2)C1CN1CCOCC1` (stereo not drawn), the INHIBITION came to 17.7%.
Then `CCCC(=O)N(Cc1ccncc1)C(C)CC` (stereo not drawn), with 49%; and `CN(C)C(=O)C1SCCc2ccccc21` (stereo not drawn), with 38.9%.
As for `c1ccc(CCN2CCN(C3CCOC4(CCOCC4)C3)CC2)nc1` (stereo not drawn), the INHIBITION is reported as 7.24%.
With `CC(C)C(C)n1nccc1NC(=O)Cn1cnc2ccccc21` (stereo not drawn), the INHIBITION was -8.99%.
As to `Cc1nc(C2CCN(C(=O)c3ccnn3C)CC2)c2sccn12`, the INHIBITION is recorded as 15.9%.
With `Cc1ncc2c(n1)CCN(C(C(N)=O)c1ccccc1)C2` (stereo not drawn), the INHIBITION was -4.4%.
For `Cc1cc(CCC(=O)Nc2nncs2)nc(C2CCCN2)n1` (stereo not drawn) the value was 5.11%; for `CCc1nc(N2CCC3(CCC(=O)N(CCCO)C3)CC2)no1`, 35.6%.
Turning to `NC(=O)c1csc(N2C[C@@H](CN3CCC(O)CC3)[C@@H](CO)C2)n1`, the INHIBITION is 19.6%.
Regarding `CS(=O)(=O)NCc1cn2c(n1)CN(Cc1ccoc1)CC2`, the INHIBITION is recorded as -4.02%.
As to `CCN(CC)S(=O)(=O)N1CCCC1c1cccc(Nc2ncc(C)s2)n1` (stereo not drawn), the INHIBITION is 76.1%.
For `Brc1cc(CNCc2nnc3n2CCC3)cs1` the value was 13.9%.
As for `O=C(CCc1ccccc1)N1CCCC(c2n[nH]c3nccnc23)C1` (stereo not drawn), the INHIBITION is 32.8%.
Then `COC(=O)c1cc(C2CC2)nc2c(Cl)cnn12`, with 20.9%.
With `COc1cccc(CN2CC(O)CN(C(=O)C3CC3)CC2=O)c1OC` (stereo not drawn), the INHIBITION is recorded as -1.23%.
In the case of `Cc1nc(CN2CCCC(Nc3ncnc4ccsc34)C2)no1` (stereo not drawn), the INHIBITION came to 79.1%.
Then `CCc1cnc(CCNC(C)CC(=O)Nc2cccc(C)c2C)s1` (stereo not drawn), with 15.6%; and `CC(C)[C@H]1CN(C2Cc3ccccc3C2)C[C@@H]1NS(=O)(=O)N(C)C`, with 55%; and `CN(CC(=O)N1CCCCC1Cn1cccn1)C1CC1` (stereo not drawn), with -79.3%.
Regarding `CC[C@H]1CN(C(=O)c2cnc(N3CCN(C)CC3)nc2C)CC[C@@]1(C)O`, the INHIBITION amounted to 1.93%.
In the case of `CCOc1ncccc1NC(=O)N1CCN(c2ccc(O)cc2)CC1`, the INHIBITION is recorded as -5.845%.
Turning to `CCn1nc(C)c2nc(C(C)C)nc(N3CCOCC3)c21`, the INHIBITION was -38.8%.
As for `O=c1cc(CN2CCCC2)nc2n1CCCN(Cc1ccco1)C2`, the INHIBITION amounted to 0.804%.
Take `O=C(NCCn1ccnc1)N1CCN(Cc2ccsc2)CC1`: the INHIBITION is recorded as 19.5%.
For `Cc1nc(C(=O)N2CC(C)Sc3ccccc32)cs1` (stereo not drawn) the value was 56.8%.
For `Cn1ccnc1NC[C@@H]1CCC[C@@H]2CN(CC3CC3)C[C@@H]21`, the INHIBITION was 76.3%.
On to `NCC1Cc2cccc(-c3nccc(N4CCC(O)CC4)n3)c2O1` (stereo not drawn), for which the INHIBITION came out at 92.1%.
For `Cc1cnn(C2CCCN(C(=O)CCNS(C)(=O)=O)C2)c1` (stereo not drawn), the INHIBITION was found to be 19.2%.
Then `Cc1ccc2nc(CSCC(=O)Nc3nnc(C(C)C)s3)cc(=O)n2c1`, with 50.2%.
`CC(=O)Nc1ncc(S(=O)(=O)N2CCCC(C)C2)s1` (stereo not drawn): the INHIBITION amounted to 40.2%.
In the case of `CCc1ccc(C(=O)NC(C)c2ccc(S(C)(=O)=O)c(F)c2)o1` (stereo not drawn), the INHIBITION amounted to 6.33%.
With `Cc1ccc(C(=O)N(C)Cc2ccc(Br)o2)c(=O)[nH]1`, the INHIBITION is given as 38.6%.
Then `Cc1cnc2c(c1NCc1ccncc1)c(=O)n(C)c(=O)n2C`, with -14.6%.
Take `NC(=O)C1CCCN1C1CCN(C(=O)c2cccc3c2OCO3)CC1` (stereo not drawn): the INHIBITION is listed as 8.59%.
Then `COc1ccc(CN2CCCCCC2c2cccs2)c(O)c1` (stereo not drawn), with 4.35%.
`CCN1CC(C(=O)NCCc2csc(-c3ccncc3)n2)CC1=O` (stereo not drawn): the INHIBITION was -2.92%.
Consider `CC(C)(C)CNCC1(O)CCCN(Cc2ccccc2F)C1=O` (stereo not drawn), for which the INHIBITION stood at 7.17%.
Turning to `Cc1cc(NC(C)Cc2cccnc2)n2nccc2n1` (stereo not drawn), the INHIBITION was 23%.
On to `O=C(NCCN1CCCCCC1)c1n[nH]c(=O)c2ccccc12`, for which the INHIBITION is 4.71%.
Regarding `CCOc1ccc(Cl)cc1CCNC(=O)Cn1ccccc1=O`, the INHIBITION was -47%.
On to `CC(C)n1cc(CN2CCCN(C(=O)CC3CCCCC3)CC2)cn1`, for which the INHIBITION is 4.71%.
Then `Cc1cc(CN2CCC(CNS(=O)(=O)c3ccccc3Cl)CC2)c(C)o1`, with 30.7%; and `CC1CCCN(Cc2csc(-c3ncccn3)n2)CC1` (stereo not drawn), with 80.8%; and `Cc1ccc(N2CC[C@H]3C[C@@H](C(=O)N4CCOCC4)O[C@H]3C2)nn1`, with 34.1%.
For `CC(=O)Nc1nc(C(=O)N2CCCC(n3nc(C)cc3C)C2)cs1` (stereo not drawn) the value was 57.8%; for `Cc1cnc(CN(C)C2CCN(Cc3nc4ccccc4o3)C2)o1` (stereo not drawn), 13.3%; for `CN1CCOC(CNCc2coc(-c3cccc(Cl)c3)n2)C1` (stereo not drawn), 33.7%.
Consider `Nc1cccnc1N1CCC(C(F)(F)F)CC1`, for which the INHIBITION came to -22.5%.
On to `Cc1nc(C)n(CC2CCCN2CC(=O)Nc2cc(C)on2)n1` (stereo not drawn), for which the INHIBITION is 40.2%.
Then `O=S(=O)(c1ccc(-c2cnco2)cc1)N1CCCC(O)(CO)CC1` (stereo not drawn), with -31.4%.
`Cc1ccc(CNC(=O)c2nn(C)c3c2CS(=O)(=O)CC3)o1`: the INHIBITION is recorded as 30.8%.
As to `COCCNC(=O)[C@H]1C[C@@H]2CCN(Cc3ccncc3)C[C@H]2O1`, the INHIBITION is -1.36%.
For `Cc1cc(C)n(C(=O)c2cn(C)nc2S(=O)(=O)N2CCSCC2)n1` the value was 56.5%; for `O=C(Nc1ccc2c(c1)C(=O)NC2=O)c1ccc(Cl)s1`, -93.6%; for `CCN(Cc1noc(C2CCC2)n1)C(=O)CCc1cc2n(n1)CCNC2`, 11.9%.
Take `Fc1ccc(CN2CCOCC3(CCN(Cc4nccs4)C3)C2)cc1` (stereo not drawn): the INHIBITION came out at 7.24%.
Then `CC(C)c1nnc(NC(=O)NC2CCN(Cc3ccccc3)C2)s1` (stereo not drawn), with -15.05%; and `Cn1cc(C2CCCN2C(=O)c2cnc(-c3ccccn3)s2)cn1` (stereo not drawn), with -59.7%; and `CC(C)(C)c1n[nH]cc1CNC1CCC(O)CC1` (stereo not drawn), with 5.87%.
For `CC(C)(C)CN(CCC#N)C(=O)c1cccc(CN2CCCC2)c1` the value was -38.2%; for `O=C(c1cc(=O)c(OCc2ccccc2F)co1)N1CCSCC1`, 21.5%; for `CN(C)c1ncc(-c2ccc(C(N)=O)cc2)c(C2CCNC2)n1` (stereo not drawn), 6.33%.
As to `Cc1ccc(CNC(=O)CN2CCCC(Cn3cncn3)C2)cc1` (stereo not drawn), the INHIBITION is 31.8%.
Consider `CCN1CCCN(S(=O)(=O)c2cnc3onc(C)c3c2)CC1`, for which the INHIBITION is listed as 15.5%.
Turning to `CN(C)C(=O)CO[C@H]1CN(Cc2ccccc2)[C@@H]2CCCO[C@H]12`, the INHIBITION was 3.3%.
As to `CC(NC(=O)N(C)Cc1ccncc1)c1cn(-c2ccccc2)nn1` (stereo not drawn), the INHIBITION stood at 60.1%.
Regarding `O=C(c1ccc(F)cc1)N1C[C@@H]2COC[C@]2(COc2cccnc2)C1`, the INHIBITION was found to be 55.7%.
As to `Cc1nn(C)c(C)c1C1CCCN1Cc1nnc(C2CC2)n1C` (stereo not drawn), the INHIBITION stood at 50.5%.
As to `Cc1ccccc1-n1c(O)cc(C)c(C#N)c1=O`, the INHIBITION came out at 3.84%.
With `CC(C)N1CCCC(c2cc(C(F)(F)F)nc3nccn23)C1` (stereo not drawn), the INHIBITION is given as 3.03%.
Regarding `CN(C)C(=O)C1(Oc2ccc(Cl)cc2)CCNCC1`, the INHIBITION is listed as 1.79%.
As to `CC(=O)c1cccc(NC(=O)N(CC(F)F)C2CC2)c1`, the INHIBITION was found to be 61.1%.
Turning to `Cc1cc(CS(=O)(=O)C(C)c2ccc(F)cc2)on1` (stereo not drawn), the INHIBITION is given as -41%.
For `Cc1c(Cl)cccc1NC(=O)CCNc1ccc(C#N)cn1`, the INHIBITION amounted to -128%.
For the compound `O=C1CN(c2ccc(CNC(=O)NCc3ccoc3)cc2)CCN1`, the INHIBITION was determined as -22.9%.
For `COc1cc(C(=O)Nc2nc(C)no2)cc(Cl)c1OC` the value was 77%.
